Experimental data published in PubChem BioAssay (NCI).
About 83,000 compounds went through this panel and 20% of them were active in at least one assay; those are over-represented in the sample as a whole.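 Percent growth is the endpoint: 0 to 100 indicates growth inhibition (40 means 60% inhibition), 0 means no net growth, and negative values indicate cell death.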 Calls of active or inactive are those of the source. Rule for the calls: active = growth percent below 10; inactive = the rest.

Assays:
Assay in all cases: NCI-60 one-dose screen, 48 h (100 = growth as untreated, 0 = no growth, -100 = all killed)
Settings in all cases: 10 µM unless noted
[1] = tested on: DU-145 prostate
[2] = tested on: K-562 leukemia
[3] = tested on: MALME-3M melanoma
[4] = tested on: MDA-MB-231 breast
[5] = tested on: RXF 393 renal
[6] = tested on: SF-268 CNS
[7] = tested on: SF-295 CNS
[8] = tested on: SF-539 CNS
[9] = tested on: UACC-257 melanoma
[10] = tested on: M14 melanoma
[11] = tested on: HCT-15 colon
[12] = tested on: HT29 colon
[13] = tested on: SNB-75 CNS
[14] = tested on: SNB-19 CNS
[15] = tested on: U251 CNS
[16] = tested on: PC-3 prostate
[17] = tested on: SK-MEL-5 melanoma
[18] = tested on: UACC-62 melanoma
[19] = tested on: LOX IMVI melanoma
[20] = tested on: SK-MEL-28 melanoma

Measured: growth

CN1CCN(c2nc(C3=C(c4c[nH]c5ccccc45)C(=O)NC3=O)c3ccccc3n2)CC1
active: [3] -12.8% | [9] -20% | [18] 6.81% | [20] 3.91%
inactive: [1] 90.5% | [2] 66.5% | [4] 70.6% | [5] 120% | [6] 95.1% | [7] 98.7% | [8] 92.2% | [10] 12.2% | [11] 85.3% | [12] 11.6% | [13] 79.4% | [14] 87.5% | [15] 69.4% | [16] 108% | [17] 45.6% | [19] 80.4%

NC(=O)c1c(OCc2c(F)cc(Br)cc2F)nsc1NC(=O)NCCCCN1CCCC1
inactive: [1] 22.6% | [6] 11.7%
active: [2] -46.8% | [3] -79.8% | [4] -38.1% | [5] -81.9% | [7] -81% | [8] -92% | [9] -80.3% | [10] -76.1% | [11] 5.99% | [12] -38.9% | [13] -79.9% | [14] 5.06% | [15] -83.3% | [16] 3.22% | [17] -99.1% | [18] -75.6% | [19] -90.6% | [20] -74.6%

Cc1cc(C)n(CC(=O)Nc2ccc(-c3nc4ccccc4s3)cc2)n1
inactive: [1] 103% | [2] 100% | [3] 108% | [4] 108% | [5] 129% | [6] 100% | [7] 103% | [8] 98.6% | [9] 107% | [10] 111% | [11] 105% | [12] 108% | [13] 101% | [14] 99.8% | [15] 89.7% | [16] 86.8% | [17] 96.4% | [18] 95.3% | [19] 97.7% | [20] 109%

Cc1cc(Nc2cc(N3CCN(C)CC3)nc(Sc3ccc(NC(=O)C4CC4)cc3)n2)n[nH]1
inactive: [1] 55.7% | [3] 29.3% | [4] 37.1% | [6] 48.6% | [7] 32.7% | [9] 18.1% | [10] 22.3% | [11] 40.2% | [14] 46.8% | [15] 30% | [16] 35.2% | [18] 13% | [20] 34.4%
active: [2] 8.47% | [5] -18.7% | [8] 9.92% | [12] 0.79% | [13] 0.133% | [17] 9.58% | [19] -69.2%

O=C1NC(=O)C(c2cnc3ccccn23)=C1c1cn2c3c(cc(F)cc13)CN(C(=O)N1CCCCC1)CC2
inactive: [1] 68.7% | [2] 27.9% | [3] 64.6% | [4] 70.2% | [5] 16.6% | [6] 64.7% | [7] 35.7% | [8] 53.8% | [9] 67.1% | [10] 50.7% | [11] 56.7% | [12] 22.9% | [13] 37.4% | [14] 71.1% | [15] 36.3% | [16] 41.8% | [17] 32.8% | [18] 40.1% | [19] 27.5% | [20] 76.8%

O=S1(=O)OC(c2cc(Cl)c(O)c(Br)c2)(c2cc(Cl)c(O)c(Br)c2)c2ccccc21
inactive: [1] 114% | [2] 109% | [3] 115% | [4] 94.8% | [5] 109% | [6] 106% | [7] 127% | [8] 94.6% | [9] 95.4% | [10] 99.4% | [11] 105% | [12] 102% | [13] 83.4% | [14] 102% | [15] 101% | [16] 84.3% | [17] 107% | [18] 97.1% | [19] 96.5% | [20] 118%

O=C1C=CC2(NN=C(c3ccccc3)N2c2cccc(Cl)c2)c2cccc(O)c21 (stereo not given)
inactive: [1] 95.9% | [2] 23% | [3] 38.7% | [4] 68.6% | [5] 118% | [6] 72.4% | [7] 40.8% | [8] 33.9% | [9] 30.8% | [10] 53.2% | [11] 23.8% | [12] 79.3% | [13] 57.5% | [14] 43.9% | [15] 24.1% | [16] 32.7% | [20] 35.8%
active: [17] -54.6% | [18] 3.48% | [19] 3.66%

COc1ccc2c(c1)cn1c3ccc(O)cc3nc(N)c21
inactive: [1] 24.1% | [2] 11.1% | [3] 31.2% | [4] 23.6% | [6] 31.6% | [7] 21.9% | [9] 60.4% | [10] 10.4% | [11] 18.5% | [12] 21.2% | [13] 15% | [14] 26.9% | [15] 23.7% | [16] 19.9% | [17] 17.8% | [18] 32.5% | [19] 24.2% | [20] 42.6%
active: [5] 3.22% | [8] -23.2%

CC#CC(=O)N1CCC[C@H]1c1nc(-c2ccc(C(=O)Nc3ccccn3)cc2)c2c(N)nccn12
inactive: [1] 89.1% | [2] 77.2% | [3] 99% | [4] 90.3% | [5] 93.3% | [6] 79.5% | [7] 89.9% | [8] 95.4% | [9] 57.7% | [10] 83.1% | [11] 87.8% | [12] 73.4% | [13] 77% | [14] 90.6% | [15] 83.6% | [16] 81.1% | [17] 86.6% | [18] 77.1% | [19] 93.7% | [20] 88.3%

Cc1ncc(-c2ccnc(Nc3ccc(S(C)(=O)=O)cc3)n2)n1C(C)C
active: [1] 4.62% | [2] 3.66% | [3] -47.7% | [4] -8.39% | [5] -50.9% | [6] 3.67% | [7] -0.591% | [8] -65.4% | [9] -28.3% | [10] -74.5% | [11] 1.34% | [12] -16.6% | [13] -37.9% | [14] 7.36% | [15] 3.47% | [16] -11.1% | [17] -55.5% | [18] -71.5% | [19] 3.16% | [20] -41.8%

CC(=O)O[C@]1(C)C[C@H](O)[C@]2(O)C=CO[C@H](O[C@@H]3O[C@H](CO)[C@@H](O)[C@H](O)[C@H]3O)[C@@H]21
inactive: [1] 102% | [2] 97.3% | [3] 97.5% | [4] 98.5% | [5] 109% | [6] 94.3% | [7] 90.9% | [8] 97.5% | [9] 109% | [10] 98.6% | [11] 99.1% | [12] 103% | [13] 83.3% | [14] 99.6% | [15] 99.8% | [16] 103% | [17] 103% | [18] 100% | [19] 105% | [20] 112%

O=C1NC(=O)[C@@H](c2cn3c4c(cccc24)CCC3)[C@@H]1c1c[nH]c2ccccc12
active: [2] 9.6% | [5] 6.54% | [8] -17.3% | [10] 8.08% | [12] 0.272% | [13] 5.51% | [15] 8.44% | [17] 3.82%
inactive: [1] 15% | [3] 59.7% | [4] 34.1% | [6] 34.2% | [7] 19.2% | [9] 38.5% | [11] 16.8% | [14] 27.3% | [16] 21.1% | [18] 33.9% | [19] 19.2% | [20] 61.3%

O=C(CNc1nc2ccccc2s1)Nc1ccc(-c2nc3ccccc3s2)cc1
inactive: [1] 106% | [2] 95.1% | [3] 98.1% | [4] 99.2% | [5] 112% | [6] 92.1% | [7] 107% | [8] 107% | [9] 102% | [10] 115% | [11] 105% | [12] 109% | [13] 99% | [14] 100% | [15] 89.1% | [16] 95% | [17] 103% | [18] 94.6% | [19] 75.8% | [20] 113%

CCN(CCO)CCCOc1ccc2c(Nc3cc(CC(=O)Nc4cccc(F)c4)[nH]n3)ncnc2c1
inactive: [1] 56.6% | [2] 32% | [4] 39.4% | [5] 86.1% | [6] 56.2% | [7] 65.4% | [8] 25.8% | [11] 52.5% | [13] 76.3% | [14] 39.1% | [15] 39.8% | [16] 62.6% | [17] 63.3% | [19] 17.8%
active: [3] -17.5% | [9] -23.2% | [10] 4.94% | [12] -1.18% | [18] -4.86% | [20] -6.81%

Cc1cccc(C)c1N1C(c2ccccc2)=NNC12C=CC(=O)c1c(O)cccc12 (stereo not given)
inactive: [1] 93.7% | [2] 46.5% | [3] 62.7% | [4] 91.9% | [5] 105% | [6] 84.3% | [7] 61.3% | [8] 67.1% | [9] 58.5% | [10] 54.2% | [11] 32.8% | [12] 89.4% | [13] 96.7% | [14] 69.7% | [15] 40.9% | [16] 38.8% | [18] 24.5% | [20] 110%
active: [17] -37.2% | [19] 7.95%

Cc1cnc(Nc2ccc(OCCN3CCCC3)cc2)nc1Nc1cccc(S(=O)(=O)NC(C)(C)C)c1
active: [2] 1.89% | [3] -34.1% | [4] 6.69% | [5] -86.7% | [6] -10.9% | [8] -83.2% | [9] -78.9% | [10] -48% | [11] 5.6% | [12] -41.8% | [13] -97.9% | [17] -90.4% | [18] -23.1% | [19] -79.4% | [20] -10.7%
inactive: [1] 17.6% | [7] 15.5% | [14] 21.3% | [15] 15.9% | [16] 20%
